In all, about 33,000 sequences were measured (“E-score (-0.5 to 0.5)”: median about -0.056, highest 2% from about 0.38 on). Only a selection was taken, and the highest values are over-represented in it overall.
biological target: Stb4 (UniProt P50104); experiment: PBM E-score (8-mer binding enrichment) (E-score (-0.5 to 0.5)); higher = stronger / more preferred TF binding; details: protein concentration: 200 nM; construct: GST-DNA-binding domain
Procedure, shortened: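 Universal all-10-mer Agilent arrays, fresh or stripped once, were converted to double-stranded form by primer extension. GST-tagged yeast transcription factors from PURExpress in vitro transcription/translation, full-length or DNA-binding domain only, were applied at about 100-200 nM and detected with fluorescent anti-GST. After masliner normalisation, the Universal PBM Analysis Suite scored each ungapped eight-base word together with its reverse complement by E-score.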

Sequence of UniProt P50104 (P50104 whole entry, the tested form may be a part): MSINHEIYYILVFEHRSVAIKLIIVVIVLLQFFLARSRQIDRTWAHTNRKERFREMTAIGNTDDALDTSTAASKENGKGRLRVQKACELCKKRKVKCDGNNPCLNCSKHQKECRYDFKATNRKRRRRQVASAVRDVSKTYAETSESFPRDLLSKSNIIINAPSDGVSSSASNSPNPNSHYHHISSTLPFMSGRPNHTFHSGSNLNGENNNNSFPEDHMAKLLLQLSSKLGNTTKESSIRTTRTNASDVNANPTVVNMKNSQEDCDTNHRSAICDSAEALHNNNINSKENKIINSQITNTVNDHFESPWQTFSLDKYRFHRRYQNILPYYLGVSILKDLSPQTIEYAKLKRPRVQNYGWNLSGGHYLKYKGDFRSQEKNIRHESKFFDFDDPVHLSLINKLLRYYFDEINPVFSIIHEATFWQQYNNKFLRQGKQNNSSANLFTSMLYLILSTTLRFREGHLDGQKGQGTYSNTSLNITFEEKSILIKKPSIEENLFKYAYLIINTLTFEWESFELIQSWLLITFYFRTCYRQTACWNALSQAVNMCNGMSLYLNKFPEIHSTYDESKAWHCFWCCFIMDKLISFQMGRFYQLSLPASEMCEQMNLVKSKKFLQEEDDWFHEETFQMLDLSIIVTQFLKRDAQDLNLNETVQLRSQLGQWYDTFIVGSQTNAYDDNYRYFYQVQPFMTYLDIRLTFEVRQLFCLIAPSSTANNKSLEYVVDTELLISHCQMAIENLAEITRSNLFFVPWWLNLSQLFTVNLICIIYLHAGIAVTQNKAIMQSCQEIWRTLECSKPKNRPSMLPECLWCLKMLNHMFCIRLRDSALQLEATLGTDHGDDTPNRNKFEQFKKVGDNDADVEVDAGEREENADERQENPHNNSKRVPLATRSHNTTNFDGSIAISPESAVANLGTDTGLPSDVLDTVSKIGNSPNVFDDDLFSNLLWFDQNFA

Sequence | PBM E-score
GTCAGAAA | -0.203
CCCAGAGC | -0.299
CACGAGAA | -0.167
CCACGGGA | 0.223
ACCCCGAG | 0.333
AATTCGGA | 0.447
CCCATTAC | -0.104
CCAAGTCC | -0.104
GGGAAAGA | -0.0458
GCGAGTAC | -0.0817
GAAATAGC | 0.0755
ACGCCGAG | 0.352
CCGGGATA | 0.292
CTCGGCAC | 0.451
TCATCCCA | -0.181
GCCTCTCA | 0.0652
ATCATCCA | -0.121
GATTCGGC | 0.393
CCGGGCCA | 0.18
CTGCCGCA | 0.0287
GGGTCCGA | 0.344
CCATTGAC | -0.243
AGCTGTGC | -0.148
CCCTCGGC | 0.399
GATGCGAC | 0.0109

Sequence | PBM E-score
CCGGAACC | 0.41
ACCCGAAC | 0.463
CAGGATAC | -0.198
CAGGCGGC | 0.067
AAGGGTTC | -0.14
CCGGGACA | 0.326
AACGGATC | 0.306
ATTCATTC | 0.172
TAATCCTA | -0.00858
CCGTCGGC | 0.329
GACGAAAA | 0.0557
CCTCTTTA | -0.157
GAGCCTGC | -0.0113
AGCCCCAC | -0.0851
AACGAGGT | -0.293
ACTTTCCG | 0.383
CGCGAAGA | 0.112
CCGAAGTA | 0.418
CAGAGATA | -0.182
TGCTAAAA | -0.205
AGGGGAAT | 0.0637
GGTTGGAA | 0.12
ATTATCTC | 0.0642
GATCCCAC | -0.00608
ACGGATCA | 0.325

Sequence | PBM E-score
TAAGTTGA | -0.103
ATGCCAAG | -0.177
CGCAGGAA | -0.0189
ATGTGAGA | -0.03
CGTTCAGC | -0.00077
TTCGGAAA | 0.474
AACCGACG | 0.304
AACCGAAA | 0.372
GCCGGACC | 0.196
AGTCGGAG | 0.226
CGGCGGAA | 0.408
ACACCGTG | 0.106
AGGAACTA | 0.0365
GTCAGACA | -0.0277
GAACGGTC | 0.148
GAACGCGA | -0.0119
CGTCCGGC | 0.253
CCGACTAA | 0.29
ACAGACCT | 0.00106
ACGCAAAT | -0.00753
TATCGGGA | 0.361
CTGCGAAC | -0.298
CACTCTAA | -0.151
TAGCCCGA | 0.245
AGTTTCGG | 0.412

Sequence | PBM E-score
ACCAGCCG | 0.256
AACAAGAG | -0.186
GAGTCAAC | 0.0604
ACTCGGCG | 0.326
GAATCTTA | -0.0785
CCGAAATC | 0.405
ATTAACAC | 0.00046
GGTTCGAA | -0.0143
GACGGAGA | 0.187
AAGGCTAC | -0.0344
GATTCGTA | 0.0772
ACCGGAAT | 0.294
ACGACGTC | -0.148
GGGGTAAC | -0.122
AACCCGAA | 0.387
CTCCGGAG | 0.304
AATCCGCG | 0.127
GAGGTTCA | 0.012
AACCGCGG | 0.291
ATCCGAAC | 0.475
CCTCTGGC | 0.0427
ATACCCTG | -0.0928
CGGAAATA | 0.429
CAACTAGA | -0.182
CTTACCGA | 0.393

Sequence | PBM E-score
CCGAATTC | 0.398
CCCGGATC | 0.385
ATCCGCAG | 0.285
CCATGCGG | -0.0615
GTCCATTA | -0.172
ACTCCCGA | 0.411
GTCGGCTA | 0.377
ACACTGAG | -0.128
ATTCGGGG | 0.34
GGATCACA | 0.228
TATTCGGA | 0.426
CCTTCCGA | 0.451
AGGAACGC | -0.097
ACGAATCC | 0.009
AAGCTCGG | 0.439
AAGCTTGC | -0.209
GCCGAGAC | 0.392
ATCCCAAA | 0.0397
AAGGTACG | -0.0106
ACGAAGAG | -0.117
GATAGTTA | 0.0424
GAGCATCA | -0.181
TTACGGAA | 0.365
CCAGATAC | -0.122
AATTCGGC | 0.357

Sequence | PBM E-score
AGGATGTA | -0.177
CCGAGAGA | 0.373
AGGGCTGC | -0.134
CTTGACGA | -0.0253
AGACGGGA | 0.174
AACATCCC | 0.232
ACGGAACG | 0.327
CACCCAGG | -0.115
CGCGGCGC | 0.106
ACCAGCCA | -0.0271
ATCGAGAA | -0.157
CGGAACCA | 0.41
AGTCCGAG | 0.371
CGGGTAGC | 0.37
ACCACATG | -0.182
TCGGTTAA | 0.44
CCAAAGTA | 0.0417
GTCAGCTA | -0.259
AGTTTAAT | -0.111
CAATCCGG | 0.244
CCGAGACC | 0.431
CCGCTCTA | 0.0787
ACGTTCAG | -0.252
CCGCGATC | 0.142
CCCTTACA | -0.0902

Sequence | PBM E-score
GAAGAGTC | -0.0545
ACTTTCGG | 0.416
GGGATCAC | -0.0541
AAGCTCGA | 0.0225
CCGAAAAA | 0.434
ACGAGATC | -0.0355
TACTCGAA | -0.25
ACTCTCGG | 0.416
CGGGAAGC | 0.299
AACTCATA | 0.148
AGGGGAGA | -0.0188
AACACCCG | 0.4
CTCTCGGA | 0.452
ATCCCGAC | 0.387
ATCTTCCC | 0.226
GCGGAACC | 0.284
CCGCTATA | 0.0382
CATCCGGG | 0.397
CCACCGCG | -0.00158
AGTAGGGG | 0.0719
AGTTTCGC | 0.0157
CCGGCATC | 0.28
CGAGCAGC | 0.15

Source: the supplement of paper PMC3334620
